# Test results from PubChem BioAssay AID1159580 (chemical genetic matrix, 2015).
# The campaign covered roughly 5,500 compounds. About 2,000 (36%) were called active. Not shown: some 18% with an inconclusive outcome. The list shows a part of the results. A number with no mark means an inactive call. No stated cut-off is given here; in the data, active means normalized growth mostly below about 0.91 (no sharp cut-off); inconclusive means no clear call, values can overlap the other calls; inactive means mostly above about 0.92.
# Experiment: chemical genetic growth profiling, strain panel (AID 1159580);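 further: tested at 20 µM; growth read once vehicle control cultures reached saturation at 30 °C; 1 = growth at the plate median or of vehicle wells; lower values mean less growth of the strain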
# Conditions: S. cerevisiae deletion strains, growth OD
smiles,measurement,setting,value
COc1cccc2c1CCC1CC(=O)CCC21C (stereo unspecified),normalized growth,"locus YAL021C, strain ccr4, active compounds read low",0.99
same,normalized growth,"locus YAL026C, strain drs2, active compounds read low",0.994
same,normalized growth,"locus YAL030W, strain snc1, active compounds read low",0.991
same,normalized growth,"locus YBL061C, strain skt5, active compounds read low",1
same,normalized growth,"locus YBR009C, strain hhf1, active compounds read low",0.996
same,normalized growth,"locus YBR021W, strain FUR4, active compounds read low",0.92
same,normalized growth,"locus YBR023C, strain chs3, active compounds read low",0.993
same,normalized growth,"locus YBR171W, strain sec66, active compounds read low",0.985
same,normalized growth,"locus YBR229C, strain ROT2, active compounds read low",0.992
same,normalized growth,"locus YBR231C, strain swc5, active compounds read low",0.996
same,normalized growth,"locus YBR279W, strain paf1, active compounds read low",0.988
same,normalized growth,"locus YCL011C, strain gbp2, active compounds read low",1
same,normalized growth,"locus YCL016C, strain dcc1, active compounds read low",0.995
same,normalized growth,"locus YCL029C, strain bik1, active compounds read low",0.955
same,normalized growth,"locus YCL061C, strain MRC1, active compounds read low",0.996
same,normalized growth,"locus YCL069W, strain vba3, active compounds read low",0.994
same,normalized growth,"locus YCR088W, strain abp1, active compounds read low",0.993
same,normalized growth,"locus YDL005C, strain med2, active compounds read low",1
same,normalized growth,"locus YDL035C, strain GPR1, active compounds read low",0.982
same,normalized growth,"locus YDL040C, strain nat1, active compounds read low",0.992
same,normalized growth,"locus YDL074C, strain BRE1, active compounds read low",0.931
same,normalized growth,"locus YDL101C, strain DUN1, active compounds read low",0.986
same,normalized growth,"locus YDL134C, strain PPH21, active compounds read low",0.956
same,normalized growth,"locus YDL185W, strain tfp1, active compounds read low",0.953
same,normalized growth,"locus YDL192W, strain arf1, active compounds read low",0.936
same,normalized growth,"locus YDR001C, strain nth1, active compounds read low",0.984
same,normalized growth,"locus YDR069C, strain doa4, active compounds read low",1.01
same,normalized growth,"locus YDR101C, strain arx1, active compounds read low",0.983
same,normalized growth,"locus YDR137W, strain rgp1, active compounds read low",0.998
same,normalized growth,"locus YDR159W, strain sac3, active compounds read low",1.02
same,normalized growth,"locus YDR162C, strain NBP2, active compounds read low",0.919
same,normalized growth,"locus YDR195W, strain ref2",1.07
same,normalized growth,"locus YDR297W, strain sur2, active compounds read low",1
same,normalized growth,"locus YDR318W, strain mcm21, active compounds read low",0.937
same,normalized growth,"locus YDR334W, strain swr1, active compounds read low",1
same,normalized growth,"locus YDR335W, strain msn5, active compounds read low",1
same,normalized growth,"locus YDR388W, active compounds read low",0.948
same,normalized growth,"locus YDR392W, strain spt3, active compounds read low",0.873
same,normalized growth,"locus YDR502C, strain sam2, active compounds read low",0.912 (active)
same,normalized growth,"locus YEL003W, strain gim4, active compounds read low",0.981
same,normalized growth,"locus YEL037C, strain rad23, active compounds read low",0.992
same,normalized growth,"locus YEL061C, strain CIN8 (second series), active compounds read low",0.995
same,normalized growth,"locus YEL061C, strain CIN8, active compounds read low",0.987
same,normalized growth,"locus YER015W, strain faa2, active compounds read low",1
same,normalized growth,"locus YER016W, strain bim1, active compounds read low",0.994
same,normalized growth,"locus YER110C, active compounds read low",0.934
same,normalized growth,"locus YER111C, strain swi4, active compounds read low",0.994
same,normalized growth,"locus YER155C, strain BEM2 (second series), active compounds read low",0.944
same,normalized growth,"locus YER155C, strain BEM2, active compounds read low",0.982
same,normalized growth,"locus YER167W, strain BCK2, active compounds read low",0.993
same,normalized growth,"locus YFR010W, strain ubp6, active compounds read low",1
same,normalized growth,"locus YGL078C, strain dbp3, active compounds read low",0.983
same,normalized growth,"locus YGL086W, strain mad1, active compounds read low",0.922 (active)
same,normalized growth,"locus YGL167C, strain pmr1, active compounds read low",1
same,normalized growth,"locus YGL173C, strain kem1, active compounds read low",0.987
same,normalized growth,"locus YGL227W, strain vid30, active compounds read low",0.998
same,normalized growth,"locus YGL240W, strain doc1, active compounds read low",0.982
same,normalized growth,"locus YGL248W, strain PDE1, active compounds read low",0.975
same,normalized growth,"locus YGL253W, strain hxk2, active compounds read low",1
same,normalized growth,"locus YGR135W, strain pre9, active compounds read low",0.886 (active)
same,normalized growth,"locus YGR229C, strain SMI1, active compounds read low",0.991
same,normalized growth,"locus YGR252W, strain gcn5, active compounds read low",0.777
same,normalized growth,"locus YHR013C, strain ard1, active compounds read low",0.976
same,normalized growth,"locus YHR027C, strain rpn1, active compounds read low",1.02
same,normalized growth,"locus YHR030C, strain SLT2, active compounds read low",0.991
same,normalized growth,"locus YHR079C, strain IRE1 (second series), active compounds read low",0.955
same,normalized growth,"locus YHR094C, strain hxt1, active compounds read low",0.948
same,normalized growth,"locus YHR129C, strain ARP1, active compounds read low",0.977
same,normalized growth,"locus YHR142W, strain chs7, active compounds read low",0.981
same,normalized growth,"locus YHR200W, strain rpn10, active compounds read low",0.941
same,normalized growth,"locus YIL066C, strain RNR3, active compounds read low",0.968
same,normalized growth,"locus YIL073C, strain SPO22, active compounds read low",0.887
same,normalized growth,"locus YIL125W, strain kgd1, active compounds read low",0.977
same,normalized growth,"locus YIR030C, strain dcg1, active compounds read low",0.962
same,normalized growth,"locus YJL092W, strain hpr5, active compounds read low",0.994
same,normalized growth,"locus YJL095W, strain BCK1 (second series), active compounds read low",0.99
same,normalized growth,"locus YJL095W, strain BCK1, active compounds read low",0.91
same,normalized growth,"locus YJL115W, strain asf1, active compounds read low",1
same,normalized growth,"locus YJL129C, strain trk1, active compounds read low",0.939
same,normalized growth,"locus YJL134W, strain LCB3, active compounds read low",0.981
same,normalized growth,"locus YJL154C, strain vps35, active compounds read low",0.995
same,normalized growth,"locus YJL164C, strain tpk1, active compounds read low",0.989
same,normalized growth,"locus YJL166W, strain qcr8, active compounds read low",0.991
same,normalized growth,"locus YJL168C, strain set2, active compounds read low",0.963
same,normalized growth,"locus YJL187C, strain SWE1 (second series), active compounds read low",0.963
same,normalized growth,"locus YJL187C, strain SWE1, active compounds read low",1.01
same,normalized growth,"locus YKL009W, strain mrt4, active compounds read low",0.97
same,normalized growth,"locus YKL068W, active compounds read low",0.969
same,normalized growth,"locus YKL085W, strain MDH1 (second series), active compounds read low",0.966
same,normalized growth,"locus YKL085W, strain MDH1, active compounds read low",0.966
same,normalized growth,"locus YKL160W, strain elf1, active compounds read low",0.98
same,normalized growth,"locus YKL190W, strain CNB1, active compounds read low",0.993
same,normalized growth,"locus YKR001C, strain vps1, active compounds read low",0.914
same,normalized growth,"locus YKR026C, strain gcn3, active compounds read low",0.992
same,normalized growth,"locus YKR091W, strain srl3, active compounds read low",0.988
same,normalized growth,"locus YLL001W, strain dnm1, active compounds read low",0.994
same,normalized growth,"locus YLL026W, active compounds read low",0.999
same,normalized growth,"locus YLL041C, strain sdh2, active compounds read low",0.99
same,normalized growth,"locus YLR027C, strain aat2, active compounds read low",0.985
same,normalized growth,"locus YLR039C, strain RIC1, active compounds read low",0.974
same,normalized growth,"locus YLR058C, strain SHM2, active compounds read low",0.982
same,normalized growth,"locus YLR102C, strain apc9, active compounds read low",0.961
same,normalized growth,"locus YLR221C, strain rsa3, active compounds read low",1.01
same,normalized growth,"locus YLR258W, strain gsy2, active compounds read low",0.983
same,normalized growth,"locus YLR262C, strain YPT6 (second series), active compounds read low",1
same,normalized growth,"locus YLR268W, strain sec22, active compounds read low",0.963
same,normalized growth,"locus YLR320W, strain mms22, active compounds read low",0.977
same,normalized growth,"locus YLR330W, strain CHS5, active compounds read low",0.98
same,normalized growth,"locus YLR342W, strain FKS1, active compounds read low",0.994
same,normalized growth,"locus YLR357W, strain rsc2, active compounds read low",1.01
same,normalized growth,"locus YLR370C, strain arc18, active compounds read low",0.987
same,normalized growth,"locus YLR371W, strain rom2, active compounds read low",0.965
same,normalized growth,"locus YLR384C, strain iki3, active compounds read low",0.999
same,normalized growth,"locus YLR418C, strain cdc73, active compounds read low",0.812 (active)
same,normalized growth,"locus YML016C, strain PPZ1, active compounds read low",0.978
same,normalized growth,"locus YML032C, strain rad52, active compounds read low",0.946
same,normalized growth,"locus YML120C, strain ndi1, active compounds read low",0.987
same,normalized growth,"locus YML124C, strain tub3, active compounds read low",0.969
same,normalized growth,"locus YMR058W, strain fet3, active compounds read low",0.995
same,normalized growth,"locus YMR078C, strain ctf18, active compounds read low",0.95
same,normalized growth,"locus YMR125W, strain sto1, active compounds read low",0.995
same,normalized growth,"locus YMR129W, active compounds read low",0.991
same,normalized growth,"locus YMR205C, strain PFK2, active compounds read low",0.982
same,normalized growth,"locus YMR223W, strain ubp8, active compounds read low",0.947
same,normalized growth,"locus YMR231W, strain pep5, active compounds read low",0.99
same,normalized growth,"locus YMR263W, strain SAP30, active compounds read low",0.965
same,normalized growth,"locus YMR307W, strain GAS1, active compounds read low",0.849
same,normalized growth,"locus YNL067W, strain RPL9B, active compounds read low",0.968
same,normalized growth,"locus YNL071W, strain lat1, active compounds read low",0.985
same,normalized growth,"locus YNL209W, strain ssb2, active compounds read low",0.992
same,normalized growth,"locus YNL233W, strain BNI4, active compounds read low",0.937
same,normalized growth,"locus YNL248C, strain rpa49, active compounds read low",0.998
same,normalized growth,"locus YNL250W, strain rad50, active compounds read low",0.952
same,normalized growth,"locus YNL271C, strain bni1, active compounds read low",0.962
same,normalized growth,"locus YNL298W, strain CLA4, active compounds read low",0.959
same,normalized growth,"locus YNL307C, strain MCK1, active compounds read low",0.917
same,normalized growth,"locus YNL322C, strain KRE1 (second series), active compounds read low",0.996
same,normalized growth,"locus YNL322C, strain KRE1, active compounds read low",0.982
same,normalized growth,"locus YNR049C, strain mso1, active compounds read low",1.01
same,normalized growth,"locus YNR052C, strain pop2, active compounds read low",0.969
same,normalized growth,"locus YOL006C, strain TOP1, active compounds read low",0.788
same,normalized growth,"locus YOL012C, strain htz1",0.835
same,normalized growth,"locus YOL147C, strain pex11, active compounds read low",0.949
same,normalized growth,"locus YOR001W, strain rrp6, active compounds read low",1.01
same,normalized growth,"locus YOR061W, strain CKA2, active compounds read low",0.991
same,normalized growth,"locus YOR069W, strain VPS5, active compounds read low",0.977
same,normalized growth,"locus YOR070C, strain gyp1, active compounds read low",0.985
same,normalized growth,"locus YOR080W, strain dia2, active compounds read low",1.01
same,normalized growth,"locus YOR083W, strain WHI5, active compounds read low",0.987
same,normalized growth,"locus YOR106W, strain vam3, active compounds read low",1
same,normalized growth,"locus YOR136W, strain idh2, active compounds read low",0.966
same,normalized growth,"locus YOR144C, strain elg1, active compounds read low",0.958
same,normalized growth,"locus YOR184W, strain ser1, active compounds read low",0.848 (active)
same,normalized growth,"locus YOR265W, strain rbl2, active compounds read low",1.01
same,normalized growth,"locus YOR270C, strain vph1, active compounds read low",0.907
same,normalized growth,"locus YOR290C, strain snf2, active compounds read low",0.985
same,normalized growth,"locus YOR316C, strain cot1, active compounds read low",0.947
same,normalized growth,"locus YPL051W, strain arl3, active compounds read low",0.981
same,normalized growth,"locus YPL078C, strain atp4, active compounds read low",0.979
same,normalized growth,"locus YPL106C, strain sse1, active compounds read low",1
same,normalized growth,"locus YPL240C, strain hsp82, active compounds read low",0.993
same,normalized growth,"locus YPR119W, strain clb2, active compounds read low",0.958
same,normalized growth,"locus YPR141C, strain kar3, active compounds read low",0.965
same,normalized growth,"locus YPR163C, strain tif3, active compounds read low",0.902 (active)
same,normalized growth,"locus YPR167C, strain met16, active compounds read low",0.952
same,normalized growth,"strain wtn01, active compounds read low",0.936
